The source made the active and inactive calls. The calls were made as follows: active = hit-call score of the fitted dose curve at least 0.9, where 1 is the maximum; inactive = score below 0.9.
Tests used:
[1] = read-out: Vascular endothelial growth factor receptor 2 (Homo sapiens) (UniProt P35968); experiment: BSK_4H_VEGFRII: BioMAP Diversity Plus: 4H Assay for Vascular endothelial growth factor receptor 2 (VEGFR2) Biomarker Activity (AID 2283031); conditions: primary human endothelial cells (HUVEC); actives raise or lower the signal
Summary of the method: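 In this multiplexed HUVEC system, biomarker ELISA was performed after 24 h chemical exposure. Parallel SRB staining (TCA fixation, 560 nm) tracked cytotoxicity; DMSO served as baseline.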

[2] = read-out: Human Leukocyte Antigen - DR isotype (HLADR), HLA-DRA (gene 3122); experiment: BSK_BE3C_HLADR: BioMAP Diversity Plus: BE3C Assay for Human Leukocyte Antigen - DR isotype (HLADR) Biomarker Activity (AID 2283032); conditions: primary human bronchial epithelial cells; actives raise or lower the signal
Summary of the method: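 Human primary bronchial epithelial cells (BE3C system) exposed to compound for 24 hours; cell-surface HLA-DR measured by ELISA, fitted bidirectionally relative to DMSO. Total protein by SRB in parallel cultures tracked cytotoxicity.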

[3] = read-out: Vascular cell adhesion molecule 1 (VCAM1), VCAM1 (gene 7412); experiment: BSK_4H_VCAM1: BioMAP Diversity Plus: 4H Assay for Vascular cell adhesion molecule 1 (VCAM1) Biomarker Activity (AID 2283033); conditions: primary human endothelial cells (HUVEC); actives raise or lower the signal
Summary of the method: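 Primary human umbilical vein endothelial cells, 4H stimulation system, treated for 24 h; cell-surface VCAM-1 quantified by ELISA. Bidirectional fitting against DMSO; cytotoxicity tracked by SRB total-protein staining in parallel cultures.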

[4] = read-out: Monokine induced gamma interferon (MIG), CXCL9 (gene 4283); experiment: BSK_BE3C_MIG: BioMAP Diversity Plus: BE3C Assay for Monokine induced gamma interferon (MIG) Biomarker Activity (AID 2283035); conditions: primary human bronchial epithelial cells; actives raise or lower the signal;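 also: MIG protein measured by ELISA in BE3C cultures after 24 h of dosing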
Summary of the method: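 MIG level was determined by ELISA after 24 h chemical treatment of primary human bronchial epithelial cells. Values were fitted bidirectionally with DMSO as the negative control and activity baseline.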

[5] = read-out: Transforming growth factor beta 1 (TGFb1), TGFB1 (gene 7040); experiment: BSK_BE3C_TGFb1: BioMAP Diversity Plus: BE3C Assay for Transforming growth factor beta 1 (TGFb1) Biomarker Activity (AID 2283036); conditions: primary human bronchial epithelial cells; actives raise or lower the signal
Summary of the method: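 Primary human bronchial epithelial cells dosed with chemical; TGF-b1 measured by ELISA 24 h after dosing. Bidirectional curve fitting against DMSO negative control; SRB total-protein staining in parallel cultures gauged cytotoxicity.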

[6] = read-out: Plasminogen activator inhibitor-1 (PAI1), SERPINE1 (gene 5054); experiment: BSK_BE3C_PAI1: BioMAP Diversity Plus: BE3C Assay for Plasminogen activator inhibitor-1 (PAI1) Biomarker Activity (AID 2283037); conditions: primary human bronchial epithelial cells; actives raise or lower the signal
Summary of the method: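 Primary human bronchial epithelial cells (BE3C system) exposed 24 h; PAI-1 quantified by ELISA. Parallel sulforhodamine B staining of total protein flags cytotoxicity. Bidirectional fit versus DMSO.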

[7] = read-out: urokinase plasminogen activator (uPA), PLAU (gene 5328); experiment: BSK_BE3C_uPA: BioMAP Diversity Plus: BE3C Assay for urokinase plasminogen activator (uPA) Biomarker Activity (AID 2283038); conditions: primary human bronchial epithelial cells; actives raise or lower the signal;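 also: uPA protein level quantified by ELISA in cell cultures; uPA read one day after compound addition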
Summary of the method: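 Using confluent primary human lung bronchial epithelial cultures, we dosed chemicals, waited 24 h, then ran a uPA ELISA, fitting bidirectionally against DMSO.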

[8] = read-out: Urokinase-type plasminogen activator receptor (uPAR), PLAUR (gene 5329); experiment: BSK_BE3C_uPAR: BioMAP Diversity Plus: BE3C Assay for Urokinase-type plasminogen activator receptor (uPAR) Biomarker Activity (AID 2283039); conditions: primary human bronchial epithelial cells; actives raise or lower the signal;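 also: uPAR protein level measured by ELISA on the cells; cells exposed to compound for one day before measurement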
Summary of the method: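 Primary human bronchial epithelial cells dosed for 24 h; uPAR quantified by ELISA with bidirectional fitting against DMSO. Overt cytotoxicity assessed in parallel cultures by SRB total-protein staining (0.1% SRB, 560 nm).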

[9] = read-out: Interleukin-6 (IL6), IL6 (gene 3569); experiment: BSK_CASM3C_IL6: BioMAP Diversity Plus: CASM3C Assay for Interleukin-6 (IL6) Biomarker Activity for (AID 2283040); conditions: primary human coronary artery smooth muscle cells; actives raise or lower the signal
[10] = read-out: Tissue plasminogen activator (tPA), PLAT (gene 5327); experiment: BSK_BE3C_tPA: BioMAP Diversity Plus: BE3C Assay for Tissue plasminogen activator (tPA) Biomarker Activity (AID 2283041); conditions: primary human bronchial epithelial cells; actives raise or lower the signal;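 also: tPA level quantified by ELISA one day after compound addition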
Summary of the method: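 Primary human bronchial epithelial cells in the BE3C system, exposed to compound for 24 h. tPA was quantified by ELISA; DMSO served as baseline, with gain or loss of signal fitted. Cytotoxicity checked in parallel cultures by SRB total-protein staining.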

[11] = read-out: Interleukin-8 (IL8), CXCL8 (gene 3576); experiment: BSK_CASM3C_IL8: BioMAP Diversity Plus: CASM3C Assay for Interleukin-8 (IL8) Biomarker Activity (AID 2283042); conditions: primary human coronary artery smooth muscle cells; actives raise or lower the signal;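 also: IL-8 protein level quantified by ELISA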
[12] = read-out: Human Leukocyte Antigen - DR isotype (HLADR), HLA-DRA (gene 3122); experiment: BSK_CASM3C_HLADR: BioMAP Diversity Plus: CASM3C Assay for Human Leukocyte Antigen - DR isotype (HLADR) Biomarker Activity (AID 2283043); conditions: primary human coronary artery smooth muscle cells; actives raise or lower the signal;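 also: cell-surface HLA-DR protein level quantified by ELISA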
[13] = read-out: Macrophage colony-stimulating factor (MCSF), CSF1 (gene 1435); experiment: BSK_CASM3C_MCSF: BioMAP Diversity Plus: CASM3C Assay for Macrophage colony-stimulating factor (MCSF) Biomarker Activity (AID 2283044); conditions: primary human coronary artery smooth muscle cells; actives raise or lower the signal;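 also: M-CSF protein amount quantified by ELISA after 24 h exposure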
[14] = read-out: Low-density lipoprotein receptor (LDLR), LDLR (gene 3949); experiment: BSK_CASM3C_LDLR: BioMAP Diversity Plus: CASM3C Assay for Low-density lipoprotein receptor (LDLR) Biomarker Activity (AID 2283045); conditions: primary human coronary artery smooth muscle cells; actives raise or lower the signal;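 also: LDLR protein level on the cell surface quantified by ELISA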
[15] = read-out: Monocyte Chemoattractant Protein-1 (MCP1), CCL2 (gene 6347); experiment: BSK_CASM3C_MCP1: BioMAP Diversity Plus: CASM3C Assay for Monocyte Chemoattractant Protein-1 (MCP1) Biomarker Activity (AID 2283046); conditions: primary human coronary artery smooth muscle cells; actives raise or lower the signal;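 also: MCP-1 level quantified by ELISA 24 h after dosing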
[16] = BSK_CASM3C_Proliferation: Cell Proliferation Assessment in the BioMAP Diversity Plus: CASM3C Assay (AID 2283047); conditions: primary human coronary artery smooth muscle cells;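 also: sulforhodamine B total protein stain as relative cell number at 560 nm; sub-confluent cells exposed 48 h before staining; fitted both ways against DMSO so gain or loss of cell number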
[17] = read-out: Monokine induced gamma interferon (MIG), CXCL9 (gene 4283); experiment: BSK_CASM3C_MIG: BioMAP Diversity Plus: CASM3C Assay for Monokine induced gamma interferon (MIG) Biomarker Activity (AID 2283048); conditions: primary human coronary artery smooth muscle cells; actives raise or lower the signal;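 also: MIG protein level measured by ELISA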
[18] = read-out: serum amyloid A (SAA), SAA1 (gene 6288); experiment: BSK_CASM3C_SAA: BioMAP Diversity Plus: CASM3C Assay for serum amyloid A (SAA) Biomarker Activity (AID 2283049); conditions: primary human coronary artery smooth muscle cells; actives raise or lower the signal;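 also: SAA protein level quantified by ELISA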
[19] = BSK_CASM3C_SRB: Viability Assessment in the BioMAP Diversity Plus: CASM3C Assay (AID 2283050); conditions: primary human coronary artery smooth muscle cells

Measured: outcome

Cc1ccccc1Cl
inactive: all assays above

CC(C)c1ccc(C(=O)N=C(N)N)cc1S(C)(=O)=O
inactive: all assays above

CCCCCCCCCCC
inactive: all assays above

Clc1cc(Cl)c(Cl)cc1Cl
inactive: all assays above

Nc1ccc(S(=O)(=O)c2ccc(N)cc2)cc1
inactive: all assays above

CC(=O)Oc1ccccc1C(=O)O
inactive: all assays above
